# Measured values as given in PubChem BioAssay (NCATS).
# Results filed as inconclusive are left out. Entries that show only a call come without a potency. The source made the active and inactive calls. Unless noted, calls come from the whole dose curve; as a rule, active = well fitted curve in the direction sought with a large enough effect; inconclusive = small, poorly fitted or top-dose-only effect, or another doubt; inactive = no such curve, though single readings can be large; an effect the other way counts as inactive or inconclusive. Where a SMILES comes first, the peptide text is derived from it. [ ]: non-standard residue; d: D form. pGlu = O=C1CC[C@@H](C(=O)O)N1
# Key:
# [1] = qHTS assay for measurement of the activity of small molecule inhibitors on Zika virus induced Caspase-3 activity in human iPSC derived neural progenitor cells (hNPCs) (AID 1224857); note: nearly all actives have a fitted effect of over 65% in size
# Summary of the method: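 After overnight (16–20 h) culture at 350 cells/well, hNPCs get compound, then ZIKV 2 FFU/cell one hour later. Six hours on, Caspase-Glo 3/7 is added and luminescence measured.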
# [2] = qHTS assay for measurement of the activity of small molecule inhibitors on Zika virus induced Caspase-3 activity in human astrocytoma cells (AID 1224859)
# Summary of the method: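 Inhibition of Zika-induced caspase-3/7 activity: SNB-19 cells, 1 h compound pretreatment, ZIKV 2 FFU/cell for 6 h at 37 C, Caspase-Glo luminescence read-out.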
# [3] = NS1 protein of Zika virus - qHTS assay to identify small molecule inhibitors in human HEK 293 cells (AID 1347053); note: nearly all actives have a fitted effect of over 55% in size; note: potency is the fitted concentration of half-maximal effect
# Summary of the method: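 HEK 293; 20 h pre-culture, 37 C/5% CO2; cpd 1 h pre-infection; ZIKV MR766, MOI = 0.5, 24 h, 37 C; TR-FRET NS1 readout (two anti-NS1 Abs); norm. to no-virus vs infected.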
# [4] = P-glycoprotein substrates identified in KB-3-1 adenocarcinoma cell line, qHTS therapeutic library screen (AID 1346986); note: nearly all actives have a fitted effect of over 60% in size
# Summary of the method: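 Compounds were tested in dose-response against KB-3-1 and KB-8-5-11 cells at 37 degree C for 72 h, and viability was measured by luminescence. AC50 values came from curve fitting with class-based activity calls.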
# [5] = P-glycoprotein substrates identified in KB-8-5-11 adenocarcinoma cell line, qHTS therapeutic library screen (AID 1346987); note: nearly all actives have a fitted effect of over 65% in size
# Summary of the method: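 KB-8-5-11: colchicine-selected sub-line of KB-3-1 over-expressing P-gp; assay medium lacked colchicine. 72 h drug exposure at 37 degree C, CellTiter-Glo.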
# [6] = qHTS profiling of the MIPE4 collection as inhibitors of Plasmodium falciparum (DD2) proliferation (AID 743345; call rule not given here); conditions: P. falciparum Dd2 in erythrocytes, SYBR Green DNA, 72 h; at 28.5 µM (top of the series) unless noted
# Summary of the method: (§1)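 Erythrocytes infected with P. falciparum (0.3% parasitemia, 2.5% hematocrit) incubated with compounds 72 h at 37 C, 5% CO2. Lysis with saponin/Triton buffer containing SYBR Green I, overnight at room temperature in the dark; DNA fluorescence (485/535 nm) normalised to 0.29 uM artemisinin and DMSO.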
# [7] = qHTS profiling of the MIPE4 collection as inhibitors of Plasmodium falciparum (DD2) proliferation (Rep 2) (AID 743346; call rule not given here); conditions: P. falciparum Dd2 in erythrocytes, SYBR Green DNA, 72 h; at 28.5 µM (top of the series) unless noted
# Summary of the method: as §1
# [8] = qHTS profiling of the MIPE4 collection as inhibitors of Plasmodium falciparum (HB3) proliferation (AID 743347; call rule not given here); conditions: P. falciparum HB3 in erythrocytes, SYBR Green DNA, 72 h; at 28.5 µM (top of the series) unless noted
# Summary of the method: as §1
# [9] = Natriuretic polypeptide receptor (hNpr1) antagonism - Pilot counterscreen GloSensor control cell line (AID 1347045; calls by dose curve; note: potency is the fitted concentration of half-maximal effect)
# Summary of the method: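 HEK293 cells carrying the GloSensor cGMP sensor (GIP/pGS-40F) were loaded with 2% GloSensor reagent for 2 h, exposed to compounds for 30 min, and then stimulated with 50 uM sodium nitroprusside for 20 min at room temperature.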
smiles,measurement,setting,value
O=C(O)Cn1c(=O)n(Cc2ccc(Br)cc2F)c(=O)c2ccc(Cl)cc21,Potency,[1],inactive
same,outcome,[2],inactive
same,Potency,[3],inactive
CN(C)CCOC(c1ccccc1)c1ccc(Br)cc1 (stereo not drawn),Potency,[1],inactive
same,outcome,[2],inactive
same,Potency,[3],inactive
O=C(CCOCCOCCOCCOCCC(=O)Nc1c(I)cc(I)c(C(=O)O)c1I)Nc1c(I)cc(I)c(C(=O)O)c1I,Potency,[1],inactive
same,outcome,[2],inactive
same,Potency,[3],inactive
CN1CC[C@H](c2c(O)cc(O)c3c(=O)cc(-c4ccccc4Cl)oc23)[C@H](O)C1,Potency,[1],inactive
same,outcome,[2],inactive
same,Potency,[3],1.58 µM (active)
Cc1c(N)cccc1C(F)(F)F,Potency,[1],inactive
same,outcome,[2],inactive
same,Potency,[3],inactive
COC(=O)CCCCC(CCSS/C(CCO)=C(\C)N(C=O)Cc1cnc(C)nc1N)SC(C)=O (stereo not drawn),Potency,[1],inactive
same,outcome,[2],inactive
same,Potency,[3],inactive
Cc1coc2ccccc2c1=O,Potency,[1],inactive
same,outcome,[2],inactive
same,Potency,[3],inactive
Cc1cc(O)c2c(O)c3c(O)cccc3cc2c1,Potency,[1],inactive
same,outcome,[2],inactive
same,Potency,[3],inactive
CCOC(=O)C(=O)c1csc(NC=O)n1,Potency,[1],inactive
same,outcome,[2],inactive
same,Potency,[3],inactive
C[C@@H](O[C@H]1OCCN(Cc2n[nH]c(=O)[nH]2)[C@H]1c1ccc(F)cc1)c1cc(C(F)(F)F)cc(C(F)(F)F)c1,Potency,[1],inactive
same,outcome,[2],inactive
same,Potency,[3],inactive
CCCC(=O)O[C@]1(C(=O)CCl)[C@@H](C)C[C@H]2[C@@H]3CCC4=CC(=O)C=C[C@]4(C)[C@@]3(F)C(=O)C[C@@]21C,outcome,[2],inactive
O=C1CC(c2ccc(Cl)cc2)CC(=O)N1,Potency,[1],inactive
same,outcome,[2],inactive
same,Potency,[3],inactive
CC(C)(C)NCC(O)COc1ccccc1OCC1CCCO1 (stereo not drawn),Potency,[1],inactive
same,outcome,[2],inactive
same,Potency,[3],inactive
O=C(O)c1ccc(OCCN2CCCCC2)cc1,Potency,[1],inactive
same,outcome,[2],inactive
same,Potency,[3],inactive
C[C@H]1C[C@H]2[C@@H]3CCC4=CC(=O)C=C[C@]4(C)[C@H]3C(=O)C[C@]2(C)[C@@]1(O)C(=O)CO,Potency,[1],inactive
same,outcome,[2],inactive
same,Potency,[3],inactive
CCOC(=O)c1cc(=O)c2c(OCC(COc3cccc4oc(C(=O)OCC)cc(=O)c34)OC(=O)[C@@H](N)CCCCN)cccc2o1,Potency,[1],inactive
same,outcome,[2],inactive
same,Potency,[3],inactive
Cc1ncc([N+](=O)[O-])n1C,Potency,[1],inactive
same,outcome,[2],inactive
same,Potency,[3],inactive
COc1ccc(/C(C)=C/C(=O)O)c(OC)c1,Potency,[1],inactive
same,outcome,[2],inactive
same,Potency,[3],inactive
COCCc1ccccn1,Potency,[1],inactive
same,outcome,[2],inactive
same,Potency,[3],inactive
O=C1OC2(c3ccccc31)c1cc(I)c(O)c(I)c1Oc1c2cc(I)c(O)c1I,outcome,[2],inactive
Cc1onc(-c2c(Cl)cccc2Cl)c1C(=O)Cl,Potency,[1],inactive
same,outcome,[2],inactive
same,Potency,[3],inactive
O=C(OCC(O)CO)c1ccccc1Nc1ccnc2c(C(F)(F)F)cccc12 (stereo not drawn),Potency,[1],inactive
same,outcome,[2],inactive
same,Potency,[3],inactive
Fc1ccc(C(c2ccc(F)cc2)N2CCNCC2)cc1,Potency,[1],inactive
same,outcome,[2],inactive
same,Potency,[3],inactive
CC(C(=O)O)c1ccc(/C=C2\CCCCC2=O)cc1 (stereo not drawn),outcome,[2],inactive
same,Potency,[4],inactive
same,Potency,[5],inactive
same,Potency,[3],inactive
CCOC(=O)[C@H](CCc1ccccc1)N[C@@H](C)C(=O)N(CC(=O)O)C1Cc2ccccc2C1,Potency,[1],inactive
same,outcome,[2],inactive
same,Potency,[3],inactive
CCNC(=O)[C@@H]1CCCN1C(=O)[C@H](CCCN=C(N)N)NC(=O)[C@H](CC(C)C)NC(=O)CNC(=O)[C@H](Cc1ccc(O)cc1)NC(=O)[C@H](CO)NC(=O)[C@H](Cc1c[nH]c2ccccc12)NC(=O)[C@H](Cc1cnc[nH]1)NC(=O)[C@@H]1CCC(=O)N1 ([pGlu]HWSYGLRP-NHEt),Potency,[1],inactive
same,outcome,[2],inactive
same,Potency,[3],inactive
CCN(CC)CC(=O)OCC(=O)[C@@]1(O)CC[C@H]2[C@@H]3CCC4=CC(=O)CC[C@]4(C)[C@H]3[C@@H](O)C[C@@]21C,Potency,[1],inactive
same,outcome,[2],inactive
same,Potency,[3],inactive
OC(CCCN1CCCCC1)(c1ccccc1)c1ccccc1,Potency,[1],inactive
same,outcome,[2],inactive
same,Potency,[3],inactive
CCCCCCOC(=O)NC(=N)c1ccc(NCc2nc3cc(C(=O)N(CCC(=O)OCC)c4ccccn4)ccc3n2C)cc1,Potency,[1],inactive
same,outcome,[2],inactive
same,Potency,[3],inactive
NCC[C@H](O)C(=O)N[C@@H]1C[C@H](N)[C@@H](O[C@H]2O[C@H](CN)[C@@H](O)[C@H](O)[C@@H]2O)[C@H](O)[C@@H]1O[C@H]1O[C@H](CO)[C@@H](O)[C@H](N)[C@@H]1O,"parasite growth remaining, % of DMSO control (lower = more inhibition)",[6],89.8% [at 0.217 µM]
same,"parasite growth, % of control (lower = inhibition)",[7],163% [at 0.217 µM]
same,"growth, % of control",[8],94.3% [at 0.217 µM]
same,"activity change, negative = inhibition",[1],-1.8% [at 0.568 µM] (inactive)
same,"activity change, negative = inhibition",[2],13.4% [at 0.568 µM] (inactive)
same,"activity change, negative = inhibition",[3],-0.409% [at 0.593 µM] (inactive)
CC1(C)O[C@@H]2C[C@H]3[C@@H]4CCC5=CC(=O)C=C[C@]5(C)[C@@]4(F)[C@@H](O)C[C@]3(C)[C@]2(C(=O)CO)O1,Potency,[1],inactive
same,outcome,[2],inactive
same,Potency,[3],inactive
O=C1CC2(CCCC2)CC(=O)N1,Potency,[1],inactive
same,outcome,[2],inactive
same,Potency,[3],inactive
CCOC(=O)c1ccc(NC(=O)CN2CCCCC2)cc1,Potency,[4],inactive
CC(C)N(CCC(=O)c1ccc2ccccc2c1)Cc1ccccc1,Potency,[9],13.1 µM (active)
